We go through nine molecules from PubChem BioAssay (NCATS).

Unmarked numbers belong to inactive results. Inconclusive results are not listed. The source made the active and inactive calls. Unless noted, calls follow the shape of the dose curve; as a rule, active = well fitted curve in either direction with a large enough effect (not every such curve was filed as active); inconclusive = small, poorly fitted or top-dose-only effect, or another doubt; inactive = flat fitted curve, though single readings scatter.

Experiment [1] concerns the target Lysosomal acid glucosylceramidase (Homo sapiens) (UniProt P04062). Nature of the experiment: Glucocerebrosidase-p2 (AID 348; in the data active = potency below about 10 µM; also: potency is read from the fitted curve at half-maximal effect). To be noted: purified GBA, blue fluorogenic substrate, 40 min. A digest of the protocol:
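Normal human glucocerebrosidase (0.2 nM) with blue fluorogenic substrate (80 uM final) in citrate/phosphate pH 5.9 with 10mM sodium taurocholate, 0.01% tween-20; 40 min RT, NaOH/glycine stop; fluorescence Ex 365/Em 440; AC50 from a titration from 0.6 nM upwards.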

Experiment [2] is described as follows: AP1 Signaling Pathway (AID 357).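 Also: ME-180 reporter cells stimulated with EGF at its EC50 level; % is scaled to controls: 0 for no effect and ±100 for the full control effect.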 Particulars: ME-180 AP-1-bla reporter, EGF-induced, beta-lactamase ratio, 5 h; at 7.69 µM (top of the series) unless noted. In outline:
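Cells are seeded overnight, exposed to compound titrations and an EC50 level of EGF for 5 hours at 37 °C, then loaded with CCF4 dye for 2.5 hours. Beta-lactamase activity under the AP-1 element is read as a blue/green ratio.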

Experiment [3] in a line: Stat Signaling Pathway (AID 446).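 Also: ME-180 cervical cancer cells given 40 pM IL-6 alongside compound; SIE-controlled beta-lactamase reporter measured as 460/530 nm FRET emission ratio; % is scaled to controls: 0 for no effect and ±100 for the full control effect.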 To be noted: ME-180 SIE beta-lactamase reporter, IL-6 stimulated, 5 h; at 7.69 µM (top of the series) unless noted. A digest of the protocol: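 Compound effects on IL-6-induced STAT reporter activity were measured in ME-180 cells. After overnight culture, cells were co-treated with 40 pM IL-6 for 5 hrs before beta-lactamase substrate loading at room temperature.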

In experiment [4] the target is Glucocorticoid receptor (Homo sapiens) (UniProt P04150). Nature of the experiment: GR-EFC Redistribution (AID 451; calls by dose curve; also: potency is read from the fitted curve at half-maximal effect). Particulars: CHO-K1 GR-EFC translocation, beta-gal luminescence, 2 h. A digest of the protocol:
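Translocation of GR-ED fusion to nuclear EA restores b-gal, read by luminescence after 1 h room-temperature detection. Engineered CHO-K1 biosensor cells, 1,000/well, exposed 2 h at 37 C to titrations up to 46 uM final.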

The target of experiment [5] is Mitogen-activated protein kinase 10 (Mus musculus) (UniProt Q61831). Nature of the experiment: JNK3 AlphaScreen Assay (AID 530).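 Also: kinase came from lysate of stimulated human HepG2 cells; signal reports phosphorylation of biotinylated GST-cJun 1-79 at Ser73 with 10 µM ATP; % is scaled to controls: 0 for no effect and ±100 for the full control effect.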 Particulars: JNK3 lysate, c-Jun phosphorylation; series mostly up to 57.1 µM. In outline:
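qHTS titrations with 15 min compound pre-incubation before adding ATP (10 uM final). Read-out: AlphaScreen of Ser73-phosphorylated biotin-GST-cJun using HepG2 lysate JNK3 activated by IL-1β and TNFα.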
On the technique in general: In Alpha technology, singlet oxygen from a donor bead excites a nearby acceptor bead.

Experiment [6] addresses 3',5'-cyclic-AMP phosphodiesterase 4B (Homo sapiens) (UniProt Q07343). The experiment can be described thus: qHTS Assay for Inhibitors of PDE-IV (AID 607; active = well fitted activation curve with a large enough effect in the main read-out, with a control signal flat, not every such curve was filed as active; also: % of control where 0% means no effect). Particulars: HEK293 ACTOne CNG channel cells, membrane potential fluorescence; series mostly up to 22.9 µM. A digest of the protocol:
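ACTOne HEK293 cells carry a modified cAMP-gated CNG channel and express endogenous PDE4; plated 1000 cells/well, compounds up to 22.9 uM final. Membrane-potential dye fluorescence (ex 535/em 590) was read; parental cells received 10 uM forskolin + 100 uM RO 20-1724.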
For orientation: In qHTS, concentration-response curves come from the screen itself.

The nature of experiment [7]: qHTS Assay for Identification of Small Molecule Agonists for Hypoxia Response Element Signaling Pathway (AID 914; active = well fitted activation curve with a large enough effect in the signal ratio, with a control signal flat, not every such curve was filed as active; the % refers to the signal ratio; also: % of control where 0% means no effect). To be noted: ME-180 (cervical carcinoma) HRE-bla reporter, beta-lactamase ratio, CoCl2, 17 h; activation: hits give high values. A digest of the protocol:
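AC50 values come from titration-series %Activity, taken as the 460/530nm ratio of CCF4 fluorescence (excitation 405nm). CellSensor HRE-bla ME-180 cells were treated 17 hours at 37 C with compound plus an EC50 level of CoCl2.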

A short description of experiment [8]: Primary qHTS for small molecule stabilizers of the endoplasmic reticulum resident proteome: Secreted ER Calcium Modulated Protein (SERCaMP) assay (AID 1508630; active = well fitted curve in the direction sought with a large enough effect; an effect the other way counts as inactive or inconclusive; also: % is scaled to controls: 0 for no effect and ±100 for the full control effect). To be noted: SH-SY5Y GLuc-SERCaMP (Gaussia luciferase released on ER calcium loss) secretion, thapsigargin, luminescence; series mostly up to 38.4 µM. In outline:
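The SH-SY5Y reporter protocol was run at 3 concentrations up to 38.3 uM (primary) or 11 concentrations (follow-up): 16 h compound, 100 nM thapsigargin for 4 h, then extracellular luciferase luminescence.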

Experiment [9] concerns the target Cytochrome P450 1A2 (Homo sapiens) (UniProt P05177). The experiment can be described thus: p450-cyp1a2 (AID 410; calls by dose curve; also: potency is read from the fitted curve at half-maximal effect). Particulars: recombinant CYP1A2, luciferin-ME demethylation, luminescence; series mostly up to 57 µM. A digest of the protocol: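 Luminescent demethylation readout: Luciferin-ME (100uM, equal to Km) turned over by 20nM CYP1A2 for 60 min at room temperature after NADPH regeneration addition, following 10 min compound preincubation. Normalization used 57 uM furafylline as full inhibition.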

The nature of experiment [10]: NFAT Signaling Pathway (AID 444). Particulars: Jurkat NFAT-bla M1, carbachol, beta-lactamase ratio, 5 h; at 7.69 µM (top of the series) unless noted. In outline:
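Read-out: CCF4 FRET ratio (460 nm/530 nm) after 1 h RT dye loading, used for %activity and AC50 from titration series. Cells: Jurkat NFAT-β-lactamase/M1 line, treated with compound plus 1 uM carbachol for 5 h, 37 °C.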

For experiment [11], the target named is Glucocorticoid receptor (Homo sapiens) (UniProt P04150). Nature of the experiment: GR-GFP Redistribution (AID 450;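 active = compounds whose dose series gives a full or clear partial fitted curve of increased nuclear translocation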; also: potency is read from the fitted curve at half-maximal effect). Particulars: U2OS GR-GFP nuclear translocation, laser cytometry, 2 h.
Experiment [12] deals with Cytochrome P450 3A4 (Homo sapiens) (UniProt P08684). Nature of the experiment: qHTS Assay for Activators of Cytochrome P450 3A4 (AID 885; active = well fitted curve in the direction sought with a large enough effect; an effect the other way counts as inactive or inconclusive; also: nearly all actives have a fitted effect of over 65% in size). To be noted: recombinant CYP3A4, Luciferin-PPXE luminescence, 60 min; series mostly up to 57.1 µM. In outline:
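CYP3A4 activity: Luciferin-PPXE O-dealkylation, 25uM substrate, 200mM KPO4, RT throughout. Read-out is luciferase luminescence; higher values reflect activation.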

Experiment [13] in a line: Confirmation and Secondary Assay for Modulators of Hemoglobin Beta Chain Splicing at IVS2 654 locus (AID 910; active = well fitted curve in the direction sought with a large enough effect; an effect the other way counts as inactive or inconclusive;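 also: HeLa cells stably carrying EGFP split by mutant beta-globin IVS2-654 intron; per-well total GFP intensity by laser scanning cytometry after 2-day treatment; % of control where 0% means no effect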). Particulars: HeLa EGFP-654 splicing reporter, GFP fluorescence, 48 h; series mostly up to 38.3 µM. A digest of the protocol:
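Readout: per-well total peak green fluorescence (488 nm ex, 500–520 nm em) from objects 5–250 µm, reflecting correct splicing of an EGFP-654 reporter. Compounds were applied for 2 days at 37 °C to overnight-plated HeLa EGFP-654 cells; controls were DMSO and 500 nM IVS2-654 PNA.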

Experiment [14] is described as follows: Confirmation and Secondary Assay for Modulators of Hemoglobin Beta Chain Splicing at IVS2 705 locus (AID 930; active = well fitted curve in the direction sought with a large enough effect; an effect the other way counts as inactive or inconclusive;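 also: HeLa cells stably expressing the EGFP-705 splicing reporter; % of control where 0% means no effect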). To be noted: HeLa EGFP-705 splicing reporter, GFP fluorescence, 48 h; series mostly up to 38.3 µM. In outline: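 Restored EGFP fluorescence after 2-day compound exposure reports splicing correction in IVS2-705 EGFP reporter HeLa cells; positive control was 500 nM splice-blocking PNA oligo. Signal measured as well total peak GFP intensity (488 nm excitation).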

In experiment [15] the target is Cytochrome P450 2C9 (Homo sapiens) (UniProt P11712). The experiment can be described thus: qHTS Assay for Inhibitors and Substrates of Cytochrome P450 2C9 (AID 883; active = well fitted curve in the direction sought with a large enough effect; an effect the other way counts as inactive or inconclusive; also: % is scaled to controls: 0 for no effect and ±100 for the full control effect; nearly all actives have a fitted effect of over 60% in size). Particulars: recombinant CYP2C9, luciferin-H luminescence, 60 min; series mostly up to 57.1 µM. A digest of the protocol: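 Luminescent read-out of deoxyluciferin hydroxylation, normalized to 57uM sulphaphenazole (AC100). Reaction: 10nM enzyme, 100uM Luciferin-H (equal to KM), 25mM KPO4, 10 min compound preincubation, then 60 min with NADPH regeneration, both at 37C.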

Experiment [16] deals with Cytochrome P450 3A4 (Homo sapiens) (UniProt P08684). Nature of the experiment: qHTS Assay for Inhibitors and Substrates of Cytochrome P450 3A4 (AID 884; active = well fitted curve in the direction sought with a large enough effect; an effect the other way counts as inactive or inconclusive; also: % is scaled to controls: 0 for no effect and ±100 for the full control effect; nearly all actives have a fitted effect of over 50% in size). Particulars: recombinant CYP3A4, Luciferin-PPXE luminescence; series mostly up to 57.1 µM. In outline:
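Luminescent readout of luciferin produced by CYP3A4 (20 nM) dealkylation of Luciferin-PPXE, 25 uM (its KM). NADPH-driven reaction ran 60 min at RT after 10 min compound preincubation; data scaled to 57 uM ketoconazole as 100% inhibition.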

Sequence of Lysosomal acid glucosylceramidase (Homo sapiens) (P04062 whole entry, looked up): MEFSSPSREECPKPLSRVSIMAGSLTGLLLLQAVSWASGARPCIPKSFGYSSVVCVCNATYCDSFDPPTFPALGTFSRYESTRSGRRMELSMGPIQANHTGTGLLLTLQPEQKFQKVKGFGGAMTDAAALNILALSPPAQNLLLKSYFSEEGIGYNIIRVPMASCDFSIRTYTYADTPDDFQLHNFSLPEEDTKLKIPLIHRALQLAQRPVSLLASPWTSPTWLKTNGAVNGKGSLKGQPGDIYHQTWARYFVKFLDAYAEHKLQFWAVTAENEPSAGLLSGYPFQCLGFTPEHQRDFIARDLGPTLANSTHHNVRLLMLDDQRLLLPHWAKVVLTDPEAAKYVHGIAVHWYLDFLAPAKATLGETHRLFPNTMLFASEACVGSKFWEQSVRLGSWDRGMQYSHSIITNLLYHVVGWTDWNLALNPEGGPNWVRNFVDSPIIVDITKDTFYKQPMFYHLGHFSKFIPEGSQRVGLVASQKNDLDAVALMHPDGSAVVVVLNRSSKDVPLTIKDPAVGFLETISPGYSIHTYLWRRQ
Sequence of Cytochrome P450 3A4 (Homo sapiens) (P08684 whole entry, looked up): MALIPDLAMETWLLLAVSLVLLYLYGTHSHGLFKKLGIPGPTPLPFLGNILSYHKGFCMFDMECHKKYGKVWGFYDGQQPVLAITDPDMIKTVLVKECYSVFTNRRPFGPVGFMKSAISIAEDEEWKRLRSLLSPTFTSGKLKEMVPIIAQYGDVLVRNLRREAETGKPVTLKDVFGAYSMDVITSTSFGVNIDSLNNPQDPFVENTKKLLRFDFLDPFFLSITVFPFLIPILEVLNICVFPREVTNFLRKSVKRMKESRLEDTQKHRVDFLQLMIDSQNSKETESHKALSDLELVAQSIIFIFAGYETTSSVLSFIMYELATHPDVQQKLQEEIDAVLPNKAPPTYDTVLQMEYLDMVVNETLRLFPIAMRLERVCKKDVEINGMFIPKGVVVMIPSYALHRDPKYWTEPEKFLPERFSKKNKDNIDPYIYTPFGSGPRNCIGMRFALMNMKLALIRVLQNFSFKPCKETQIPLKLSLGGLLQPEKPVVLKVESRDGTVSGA
Sequence of Cytochrome P450 1A2 (Homo sapiens) (P05177 whole entry, looked up): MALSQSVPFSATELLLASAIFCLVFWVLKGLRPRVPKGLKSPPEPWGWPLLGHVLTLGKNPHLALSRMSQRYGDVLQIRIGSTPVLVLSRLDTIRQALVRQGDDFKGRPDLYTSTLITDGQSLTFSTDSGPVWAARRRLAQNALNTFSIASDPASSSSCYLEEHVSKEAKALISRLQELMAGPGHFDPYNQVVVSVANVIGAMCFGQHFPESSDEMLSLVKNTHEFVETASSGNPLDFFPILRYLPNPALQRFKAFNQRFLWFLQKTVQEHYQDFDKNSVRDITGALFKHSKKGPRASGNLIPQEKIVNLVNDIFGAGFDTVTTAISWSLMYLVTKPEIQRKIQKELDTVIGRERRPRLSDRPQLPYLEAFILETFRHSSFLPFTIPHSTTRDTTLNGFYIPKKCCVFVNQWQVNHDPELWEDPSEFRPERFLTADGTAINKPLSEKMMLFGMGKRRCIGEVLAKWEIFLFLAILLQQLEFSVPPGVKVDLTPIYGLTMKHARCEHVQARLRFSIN
Sequence of 3',5'-cyclic-AMP phosphodiesterase 4B (Homo sapiens) (Q07343 whole entry, looked up): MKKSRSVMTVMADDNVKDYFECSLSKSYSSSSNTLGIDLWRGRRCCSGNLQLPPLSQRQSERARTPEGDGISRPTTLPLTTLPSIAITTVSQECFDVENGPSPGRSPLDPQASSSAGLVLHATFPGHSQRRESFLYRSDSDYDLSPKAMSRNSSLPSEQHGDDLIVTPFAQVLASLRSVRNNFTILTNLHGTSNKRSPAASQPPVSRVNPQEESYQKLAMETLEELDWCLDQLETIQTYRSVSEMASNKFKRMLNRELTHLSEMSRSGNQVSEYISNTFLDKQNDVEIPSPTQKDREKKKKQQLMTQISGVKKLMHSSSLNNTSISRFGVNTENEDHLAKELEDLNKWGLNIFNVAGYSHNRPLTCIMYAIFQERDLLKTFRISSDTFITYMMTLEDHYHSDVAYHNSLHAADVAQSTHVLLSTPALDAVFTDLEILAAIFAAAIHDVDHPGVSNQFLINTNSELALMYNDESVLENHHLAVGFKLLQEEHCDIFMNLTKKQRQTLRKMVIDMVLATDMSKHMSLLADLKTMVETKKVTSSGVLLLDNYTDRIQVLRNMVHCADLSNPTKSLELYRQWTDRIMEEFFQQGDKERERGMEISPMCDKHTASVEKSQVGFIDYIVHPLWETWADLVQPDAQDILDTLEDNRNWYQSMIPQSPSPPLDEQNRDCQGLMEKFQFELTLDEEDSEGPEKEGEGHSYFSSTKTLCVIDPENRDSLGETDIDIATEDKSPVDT
Sequence of Glucocorticoid receptor (Homo sapiens) (P04150 whole entry, looked up, the tested form may be a part): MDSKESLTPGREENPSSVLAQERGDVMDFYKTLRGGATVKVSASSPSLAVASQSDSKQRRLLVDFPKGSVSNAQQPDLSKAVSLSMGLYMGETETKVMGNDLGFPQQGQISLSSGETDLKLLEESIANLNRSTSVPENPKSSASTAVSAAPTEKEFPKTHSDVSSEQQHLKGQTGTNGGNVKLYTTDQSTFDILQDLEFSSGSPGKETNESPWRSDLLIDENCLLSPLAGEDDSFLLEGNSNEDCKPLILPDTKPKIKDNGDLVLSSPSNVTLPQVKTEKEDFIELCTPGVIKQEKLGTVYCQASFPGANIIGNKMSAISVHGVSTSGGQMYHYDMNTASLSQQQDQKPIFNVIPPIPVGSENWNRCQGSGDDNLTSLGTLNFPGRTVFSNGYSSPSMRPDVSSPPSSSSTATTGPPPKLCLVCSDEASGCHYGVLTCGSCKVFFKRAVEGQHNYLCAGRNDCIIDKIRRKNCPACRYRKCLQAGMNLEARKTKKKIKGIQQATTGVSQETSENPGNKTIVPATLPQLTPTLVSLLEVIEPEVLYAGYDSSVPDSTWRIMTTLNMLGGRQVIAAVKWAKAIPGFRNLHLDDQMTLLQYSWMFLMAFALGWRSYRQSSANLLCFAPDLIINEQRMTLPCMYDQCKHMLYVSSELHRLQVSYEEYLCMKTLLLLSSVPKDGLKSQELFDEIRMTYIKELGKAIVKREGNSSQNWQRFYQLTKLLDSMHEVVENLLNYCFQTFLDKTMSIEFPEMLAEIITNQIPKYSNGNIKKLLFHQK
Sequence of Cytochrome P450 2C9 (Homo sapiens) (P11712 whole entry, looked up): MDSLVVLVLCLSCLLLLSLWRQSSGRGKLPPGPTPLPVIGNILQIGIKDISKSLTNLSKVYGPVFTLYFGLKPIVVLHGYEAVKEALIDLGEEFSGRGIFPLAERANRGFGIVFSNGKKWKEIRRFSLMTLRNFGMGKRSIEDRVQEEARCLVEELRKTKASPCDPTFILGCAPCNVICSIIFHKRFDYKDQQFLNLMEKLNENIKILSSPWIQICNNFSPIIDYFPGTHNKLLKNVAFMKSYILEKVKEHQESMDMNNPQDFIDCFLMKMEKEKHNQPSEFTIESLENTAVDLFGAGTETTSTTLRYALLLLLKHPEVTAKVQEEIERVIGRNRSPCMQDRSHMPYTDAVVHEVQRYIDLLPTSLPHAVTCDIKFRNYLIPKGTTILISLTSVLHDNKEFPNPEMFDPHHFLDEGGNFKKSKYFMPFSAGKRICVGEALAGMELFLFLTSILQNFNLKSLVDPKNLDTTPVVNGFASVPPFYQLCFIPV

In the case of `N#Cc1cccc(NC(=O)N2CCCC3(CCN(C(=O)c4ccncc4)CC3)C2)c1`, the Potency in experiment [1] is above 11.4 µM; in experiment [4], above 46 µM. Also, the activity change, negative = inhibition in experiment [2] was -9.49%. Moreover, the activity, negative = inhibition in experiment [3] is 1.51%. The Potency result in [5] and in experiment [6] was “inactive” throughout. Further, the activation in [7] was -1.72%. Moreover, in experiment [8], the outcome was inactive.
As to `CS(=O)(=O)N1CCC2(CCN(Cc3ccc(C#N)cc3)CC2)CC1`, the Potency in experiment [1] was above 11.4 µM. Also, the activity change, negative = inhibition in experiment [2] was 3.08%. For the same molecule, the activity, negative = inhibition in experiment [3] was 3.96%. For the same molecule, the Potency result in experiment [5] and in experiment [6] was “inactive” each time. For the same molecule, in experiment [8], the outcome was inactive.
Turning to `O=C(Oc1ccccc1)N1CCC2(CCCN(c3ncccn3)C2)CC1`, the Potency is above 11.4 µM in experiment [1], 10 µM (active) in experiment [9] and above 46 µM in experiment [4]. In experiment [10], the activity change, negative = inhibition is -6.42%. The activity, negative = inhibition in experiment [3] was -23.6%. For the same molecule, the Potency result in [6] is “inactive”. Further, in [8], the outcome was inactive.
Consider `COc1ccccc1CNc1cc(-c2cccc(NS(C)(=O)=O)c2)ncn1`, for which the Potency in [1] was above 11.4 µM; in experiment [9] it was 15.8 µM (active); in experiment [11], above 46 µM; in [4] it was above 46 µM. Moreover, in [10], the activity change, negative = inhibition was -3.65%. The activity, negative = inhibition in [3] is -1.76%. The Potency result in experiment [5], in experiment [6], in experiment [12] and in experiment [13] was “inactive” each time. Besides, the outcome in experiment [14] and in [8] was inactive.
As to `N#Cc1ccc(CN2CCC3(CC2)CCN(C(=O)c2cnccn2)CC3)cc1`, the Potency in experiment [1] is above 11.4 µM; in experiment [4], above 46 µM. Moreover, the activity change, negative = inhibition in [2] was 4.06%. The Potency entry in [5] and in experiment [6] was “inactive” in each case. For the same molecule, the outcome in [8] was inactive.
Consider `O=C(c1cc(C(F)(F)F)cc(C(F)(F)F)c1)N1CCC2(CCCN(c3ccccn3)C2)CC1`, for which the Potency is above 11.4 µM in experiment [1] and above 46 µM in experiment [4]. Further, in [2], the activity change, negative = inhibition was 10.7%. Further, the activity, negative = inhibition in experiment [3] is -14.7%. Also, the Potency entry in experiment [5] and in experiment [6] was “inactive” throughout. For the same molecule, the activation in experiment [7] is 2.81%. In [8], the result was inactive.
Take `Cn1c(=O)c(-c2ccccc2)nc2cnc(Oc3ccccc3)nc21`: the Potency in [1] was above 11.4 µM; in experiment [9], 2 µM (active); in experiment [11], above 9.22 µM; in experiment [4], above 46 µM. In addition, the activity change, negative = inhibition in [10] was 7.65%. For the same molecule, the activity, negative = inhibition in [3] was -0.677%. The Potency result in experiment [5] and in experiment [6] was “inactive” each time. The result in experiment [8] was inactive.
`COc1cccc(Cn2c(=O)c(-c3cccs3)nc3cnc(N4CCN(C)CC4)nc32)c1`: the Potency is above 11.4 µM in experiment [1], 5.01 µM (active) in experiment [9], above 9.22 µM in experiment [11] and above 46 µM in experiment [4]. The activity change, negative = inhibition in experiment [10] is 160% [activator] (active). Also, the Potency result in experiment [6], in experiment [15] and in experiment [12] was “inactive” throughout. For the same molecule, the result in experiment [8] was inactive.
On to `O=C(Oc1ccccc1)N1CCC2(CC1)CCN(c1ccccn1)CC2`, for which the Potency in experiment [1] was above 11.4 µM; in experiment [4], above 46 µM. Also, the activity change, negative = inhibition in experiment [2] was -11.8%. Besides, the activity, negative = inhibition in [3] is -7.33%. Also, the Potency entry in experiment [5], in [6] and in experiment [16] was “inactive” throughout. The result in experiment [8] was inactive.
